Bioassay records deposited in PubChem BioAssay by National Center for Advancing Translational Sciences (NCATS).
Rows were chosen to be rich in hits. Some 21% of all compounds tested hit in one or more screens of this group.
RORg inh – inhibitors of mouse ROR gamma transcriptional activity | 5.4% of 310,000 active | AID 2551 | Potency, µM (series often up to 53.6 µM), for inactives: top-dose activity change, negative = inhibition, hits mostly inhibitors | P51450 | Drosophila S2 Gal4-RORgamma UAS-luciferase reporter, 20 h; note: potency is the fitted concentration of half-maximal effect; nearly all actives have a fitted effect of over 60% in size
Target sequence (P51450 whole entry, looked up, the tested form may be a part): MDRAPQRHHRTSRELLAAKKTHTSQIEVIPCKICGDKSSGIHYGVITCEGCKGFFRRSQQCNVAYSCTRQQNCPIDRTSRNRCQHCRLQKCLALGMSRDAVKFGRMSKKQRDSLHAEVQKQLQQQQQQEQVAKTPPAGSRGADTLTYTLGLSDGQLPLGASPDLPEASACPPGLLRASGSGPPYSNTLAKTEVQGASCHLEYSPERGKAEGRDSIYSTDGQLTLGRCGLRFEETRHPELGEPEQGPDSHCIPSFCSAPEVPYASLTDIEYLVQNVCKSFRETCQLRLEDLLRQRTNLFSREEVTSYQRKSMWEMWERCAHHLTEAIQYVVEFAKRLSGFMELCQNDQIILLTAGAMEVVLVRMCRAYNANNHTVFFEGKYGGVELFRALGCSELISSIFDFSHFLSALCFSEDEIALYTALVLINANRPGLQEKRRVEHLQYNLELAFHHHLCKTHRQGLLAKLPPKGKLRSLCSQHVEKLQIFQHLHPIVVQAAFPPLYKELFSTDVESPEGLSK
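Drosophila Schneider cells stably carrying a metallothionein-driven Gal4 DBD–ROR gamma fusion and a UAS-Photinus luciferase reporter were exposed to compound for 1 hr, then induced with copper sulfate (700 uM final) for 20 hr at ambient temperature before luminescence reading.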
DT40 TDP1 no CPT – qHTS for Inhibitors of human tyrosyl-DNA phosphodiesterase 1 (TDP1): qHTS in cells in absence of CPT | DT40 Tdp1-/- hTDP1 cells, no CPT, ATP luminescence, 48 h | Potency, µM (doses to about 46.2 µM), for inactives: at the top dose activity change, negative = growth inhibition, hits mostly inhibitors | 15% of 420,000 active | AID 686978, 2013; note: potency is the fitted concentration of half-maximal effect; nearly all actives have a fitted effect of over 55% in size
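A cellular qHTS used chicken DT40 cells lacking endogenous Tdp1 but carrying stably transfected human TDP1. Compounds were applied without camptothecin, and cell growth kinetics were judged by ATP-dependent luminescence after ≥48 hr.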
ELG1 repair inh – ELG1-dependent DNA repair inhibition. HEK293T ELG1-luciferase reporter, luminescence, 16 h; DNA damage induced by 5-fluorouridine. 2.3% of 330,000 active. AID 504467. Potency, µM (highest dose often 46.1 µM), inactives show top-dose activity change, negative = inhibition, actives largely listed as inhibitors; note: potency is the fitted concentration of half-maximal effect; nearly all actives have a fitted effect of over 55% in size
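In this reporter screen, reduction of luminescence relative to DMSO vehicle indicated activity. Compounds and 5-fluorouridine were added together to 2,000 cells per well, incubated for 16 hr at 37 °C, then developed with ONE-Glo.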
Gal4-VP16 FLuc – Gal4-VP16 reporter inhibition counter-screen; Drosophila S2 Gal4-VP16 UAS-luciferase, luminescence, 20 h; Potency, µM (doses to about 53.6 µM), without a hit: at the top dose activity, negative = inhibition, hits mostly inhibitors; AID 2546; 3.5% of 310,000 active;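 note: Gal4-VP16 expression switched on by copper sulfate through the metallothionein promoter; potency is the fitted concentration of half-maximal effect; nearly all actives have a fitted effect of over 50% in size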
TDP1 cell CPT – growth inhibition of DT40 Tdp1-/-;hTDP1 cells with camptothecin (screen for TDP1 inhibitors); chicken DT40 Tdp1-/-;hTDP1 cells + 20 nM CPT, ATP luminescence, 48 h; Potency, µM (highest dose often 46.2 µM), for the others: at the top dose activity change, negative = growth inhibition, most hits filed as inhibitors; 12% of 420,000 active; note: potency is the fitted concentration of half-maximal effect; nearly all actives have a fitted effect of over 55% in size
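Chicken DT40 Tdp1-/- cells complemented with human TDP1, 400 cells/well, exposed to compounds plus 20 nM camptothecin for at least 48 h at 37 C; viability read as ATP content by CellTiter-Glo luminescence.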
IL-1B inflam inh – blocks inflammasome-driven IL-1 beta release; activity change, % at 57.5 µM; 4.7% of 360,000 active; THP-1 LPS/ATP IL-1B secretion, AlphaLISA, 16 h; active compounds read low; in the data active = activity change below about -50%; inconclusive = mostly about -30% to -49%
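Secreted IL-1B measured by AlphaLISA bead assay after 16 h compound exposure of THP-1 cells; compounds (final up to 57.5 uM) added 1 h before LPS (250 ng/mL) and ATP (1.25 mM) stimulation; lower signal means less secretion.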
Active calls of the source: *; ? = inconclusive; . = not tested or not shown; [ ] = another dose, or the depositor's remark. Unless noted, calls come from the whole dose curve; as a rule, active = well fitted curve in the direction sought with a large enough effect; inconclusive = small, poorly fitted or top-dose-only effect, or another doubt; inactive = no such curve, though single readings can be large; an effect the other way counts as inactive or inconclusive. % is set by controls: 0 for no effect and ±100 for the full control effect.

SMILES | RORg inh | DT40 TDP1 no CPT | ELG1 repair inh | Gal4-VP16 FLuc | TDP1 cell CPT | IL-1B inflam inh
CC1CCN(c2nc3c(N)ncnc3n2[C@@H]2O[C@H](CO)[C@@H](O)[C@H]2O)CC1 | 1.4% | -5.6% | -6.1% | -2.1% | -7.9% | -7.9
CN(C)S(=O)(=O)Oc1cccc(C(=O)Nc2ccc(Cl)c(Cl)c2)c1 | ? | 10.3µM* | ? | ? | 7.31µM* | -88.3*
Cc1cccc(C)c1NC(=O)c1ccc(-c2cc(F)ccc2F)o1 | . | 16.4µM* | . | . | 18.4µM* | -4.3
Cc1ccc(S(=O)(=O)NN=C2CCCc3ccccc32)cc1 | . | ? | . | . | 13.9% | 21.4
COc1cccc(C2C(C(=O)Nc3cccnc3)=C(C)Nc3nc(SCc4ccccc4)nn32)c1 (configuration not stated) | . | -4.2% | . | . | -14.2% | .
CCO[C@@H]1OC(C(=O)N2CCN(Cc3ccc4c(c3)OCO4)CC2)=C[C@H](c2csc3ccccc23)[C@H]1CCCO | ? | 23.1µM* | -12.6% | ? | -88.6% | ?
CSc1ccc(Cn2c(C)c(C(=O)NCCC#N)sc2=O)cc1 | . | -26.2% | . | . | -11.4% | -9.8
Cc1cccc(/C=N/Nc2ccc3ccccc3n2)c1 | 2.82µM* | 29.1µM* | ? | 6.31µM* | -78.2% | -75.3*
O=C(Nc1cccc([N+](=O)[O-])c1)Nc1cnccn1 | ? | 3.2% | -3.0% | 11.4% | 0.7% | 0.0
COc1cc2c(cc1NC(=O)C(Cl)Cl)-c1ccc(NC(=O)C(Cl)Cl)cc1C2 | . | 8.2µM* | . | . | 8.2µM* | -97.2*
COc1ccc(OC)c(N(CC(=O)NCCSCc2ccco2)S(=O)(=O)c2ccc(OC)c(OC)c2)c1 | -32.5% | 16.4µM* | -2.1% | -14.0% | 13µM* | 17.5
CC(OC(=O)c1ccc2ncsc2c1)C(=O)NCc1ccccc1 (configuration not stated) | ? | . | 16.9% | 2.8% | . | .
O=C(Nc1ccc2c(c1)OCCO2)c1ccc2nccnc2c1 | -29.5% | ? | ? | -25.3% | ? | -7.4
CCn1c(/C=C/c2ccccc2F)nc2ccccc2c1=O | 2.3% | ? | ? | ? | ? | -14.0
CCOc1ccc(NC(=O)Cn2c(C)cc3ccccc3c2=O)cc1 | . | -0.1% | . | . | -8.9% | .
COc1ccc(-n2c(=O)c(-c3cccs3)nc3cncnc32)cc1 | 8.8% | 11.8% | . | -25.3% | 9.4% | .
CCN(Cc1ccccc1)c1ccc(/C=C/c2nccc3ccccc23)cc1 | . | ? | . | . | 12.6µM* | .
Cc1sc2nc(CSCC(=O)Nc3c(F)cccc3F)[nH]c(=O)c2c1C | . | 10.3µM* | -12.3% | . | 11.6µM* | 16.7
O=C(CSc1nnc(-c2cccnc2)o1)Nc1cccc(F)c1 | . | -23.3% | ? | . | -5.2% | 3.2
COc1ccc([C@H]2N[C@]3(CCCN(Cc4cccn4C)C3=O)[C@H]3C(=O)N(Cc4ccccc4)C(=O)[C@@H]23)cc1 | . | -6.2% | . | . | -25.3% | -9.5
NC(=O)C(OC(=O)CNC(=O)C1CCCCC1)c1ccccc1 (configuration not stated) | . | -22.0% | . | . | -28.8% | .
COc1ccc(-c2cc(C(F)F)n3ncc(C(=O)N4CCCCC4)c3n2)cc1 | ? | ? | ? | -13.4% | ? | -28.0
Cc1cccc(OCC(=O)Nc2cc(C)ccc2O)c1 | -43.5% | ? | -0.4% | -16.5% | ? | 10.5
CCn1cc(CNCc2ccc(OCC(O)CN(C)Cc3ccccc3)cc2)cn1 (configuration not stated) | 2.1% | ? | -6.0% | 3.3% | ? | 0.0
CCOC(=O)CN1NC2(CCCCCCC2)NC1=S | 3.98µM* | 4.0% | 7.4% | -17.8% | 12.3% | 30.8
SMILES | RORg inh | DT40 TDP1 no CPT | ELG1 repair inh | Gal4-VP16 FLuc | TDP1 cell CPT | IL-1B inflam inh
O=C(OCC(=O)N1N=C(c2ccc(Cl)cc2)CC1c1ccco1)c1cncc(Br)c1 (configuration not stated) | . | 23.1µM* | 8.7% | . | ? | ?
CCN(CC)CCN(CC)c1ccc(/C=C/c2ccnc3ccccc23)cc1 | . | 4.47µM* | . | . | -90.9% | .
COC(=O)C1(C)CCCC2(C)C3CCC(C(C)C)C(CO)C3C(CO)CC12 (configuration not stated) | . | ? | . | . | ? | -60.0*
CCOc1ccc(CNC(=O)CSc2c3c(nc4ccc(Cl)cc24)CCCC3)cc1 | . | -25.4% | . | . | -28.4% | .
O=S(c1ccccc1O)S(=O)c1ccccc1O (configuration not stated) | . | 5.17µM* | . | . | 5.8µM* | ?
CN1CCN(C(=O)CCN2C(=O)/C(=C\c3ccc(Cl)cc3)SC2=S)CC1 | -19.9% | ? | -2.4% | 7.7% | 18.4µM* | -21.7
CCCn1c(C)cc(C(=O)COC(=O)c2cc(S(=O)(=O)NCC(C)C)c(Cl)cc2Cl)c1C | ? | 14.6µM* | ? | 9.9% | ? | -3.0
Cc1cc(Br)cn2cc(C(=O)O)nc12 | -17.1% | 1.6% | 6.3% | -7.7% | 1.3% | 1.9
COc1cc(NC(=O)CCCc2c[nH]c3ccccc23)cc(OC)c1 | ? | ? | ? | ? | ? | -9.3
COC(=O)c1ccccc1NC(=S)NC(=O)C1CCCCC1 | 12.6µM* | ? | -8.3% | ? | -14.7% | -3.3
Cc1ccc(N2CN(S(=O)(=O)c3cccc([N+](=O)[O-])c3)c3nc4ccccc4nc32)cc1 | -0.4% | 5.9% | 8.4% | -9.6% | 6.8% | -7.6
CCc1ccccc1NC(=O)Cc1c(C(=O)O)[nH]c2ccc(Cl)cc12 | . | -1.2% | . | . | -3.2% | .
CC(C)Cn1c(C(C)NC(=O)Cc2ccccc2)nc2ccccc21 (configuration not stated) | ? | 6.51µM* | 4.2% | 5.3% | 11.6µM* | -1.3
COc1cccc(C2NC(=S)NC3=C2CCc2ccccc23)c1 (configuration not stated) | -154.6% | -25.6% | 7.9% | 0.282µM* | ? | 9.1
